Experimental findings from PubChem BioAssay (EPA / NIEHS) are described below.

Values joined by “and” are separate entries in the source; they are usually repeats but may differ in a detail not shown here. Identical values can stand only once. Inconclusive results are not listed. More than one record can exist for a structure, and the calls need not agree. Active and inactive are the calls of the source. The calls were made as follows, unless noted: active = hit-call score of the fitted dose curve at least 0.9, where 1 is the maximum; inconclusive = response in the unintended direction; inactive = score below 0.9.

Read-out in assay [1]: UDP glucuronosyltransferase (UGT1A1), UGT1A1 (gene 54658)
Put plainly: LTEA_HepaRG_UGT1A1: Life Technologies and Expression Analysis (LTEA) Assay for UDP glucuronosyltransferase (UGT1A1) using HepaRG (AID 2283538; active = hit-call score of the fitted dose curve at least 0.9, where 1 is the maximum; inactive = score below 0.9). The conditions noted are these: mRNA level, 48 h; actives raise or lower the signal. An outline of the steps:
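Readout is UGT1A1 transcript level by qRT-PCR, normalized to three housekeeping genes, after 48 h chemical treatment of HepaRG cells. Concentrations ran from 100 uM down in half-log steps with 0.5% DMSO, and gain or loss relative to DMSO was fitted.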

Read-out in assay [2]: UDP glucuronosyltransferase (UGT1A6), UGT1A6 (gene 54578)
Briefly: LTEA_HepaRG_UGT1A6: Life Technologies and Expression Analysis (LTEA) Assay for UDP glucuronosyltransferase (UGT1A6) using HepaRG (AID 2283539; active = hit-call score of the fitted dose curve at least 0.9, where 1 is the maximum; inactive = score below 0.9). The following applies: mRNA level, 48 h; actives raise or lower the signal. An outline of the steps:
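Endpoint is UGT1A6 transcript induction or loss in a human liver cell line, quantified by TaqMan qRT-PCR 48 h after dosing. Concentrations ran from 100 uM downward in half-log steps in 0.5% DMSO; activity was fitted in both directions versus vehicle.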

Read-out in assay [3]: X-box binding protein 1 (XBP1), XBP1 (gene 7494)
Put plainly: LTEA_HepaRG_XBP1: Life Technologies and Expression Analysis (LTEA) Assay for X-box binding protein 1 (XBP1) using HepaRG (AID 2283540; active = hit-call score of the fitted dose curve at least 0.9, where 1 is the maximum; inactive = score below 0.9). The following applies: mRNA level, 48 h; actives raise or lower the signal. An outline of the steps:
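Human HepaRG monolayers receive test chemical for 48 h across an eight-point half-log series starting at 100 uM. XBP1 mRNA gain or loss is scored against DMSO by qRT-PCR.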

A short description of assay [4]: LTEA_HepaRG_LDH_cytotoxicity: Cytotoxicity Assessment in the Life Technologies and Expression Analysis (LTEA) Assay (AID 2283563).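 As to AC50: LDH activity released into spent culture medium as a marker of cell death.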 A digest of the protocol: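 Human HepaRG hepatic cells are treated with test chemicals for 48 h at up to 100 uM in 0.5% DMSO. Cytotoxicity is scored from medium LDH against the vehicle control.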
Assay [5] is described as follows: TOX21_p53_BLA_p2_viability: Viability Assessment in the Tox21 HCT-116 p53 Agonism Beta-lactamase Assay, Phase 2 (AID 2283591).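 Also: actives lower the ATP signal meaning cytotoxicity.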 An outline of the steps:
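Cytotoxicity readout: CellTiter-Glo ATP luminescence, 30 min at room temperature, after the beta-lactamase read. Cells were HCT116 exposed 16 h at 37C to compounds pin-transferred at 217-fold dilution from DMSO stocks.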

In assay [6] the target is Cellular tumor antigen p53 (Homo sapiens) (UniProt P04637). Put plainly: TOX21_p53_BLA_p2_ratio: Tox21 HCT-116 p53 Agonism Beta-lactamase Assay, Ratio, Phase 2 (AID 2283592). A digest of the protocol:
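An inducible beta-lactamase reporter in HCT116 cells signals p53 pathway activation. After 16 h chemical exposure at 37C, cells load CCF4-AM substrate for 2 h at room temperature; activity is the cleaved/uncleaved emission ratio relative to DMSO.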

Assay [7] can be described thus: TOX21_p53_BLA_p3_viability: Viability Assessment in the Tox21 HCT-116 p53 Agonism Beta-lactamase Assay, Phase 3 (AID 2283593).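 Also: cells exposed to compound for 16 h before reading.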 A digest of the protocol: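 Cellular ATP was quantified by CellTiter-Glo luminescence, read after 30 min at room temperature. Beforehand, HCT116 cells (4000/well) received compound 5 h post-seeding, 217-fold diluted from DMSO, then incubated 16 h at 37C.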

Assay [8] concerns the target Cellular tumor antigen p53 (Homo sapiens) (UniProt P04637). Put plainly: TOX21_p53_BLA_p3_ratio: Tox21 HCT-116 p53 Agonism Beta-lactamase Assay, Ratio, Phase 3 (AID 2283596). An outline of the steps: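 HCT116 p53-bla cells (4000/well) given compound in DMSO (217-fold dilution) after 5 h, incubated 16 h at 37C. CCF4-AM substrate 2 h at room temperature; 460/530 nm emission ratio, gain fitted against DMSO.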

Assay [9] in a line: TOX21_p53_BLA_p4_viability: Viability Assessment in the Tox21 HCT-116 p53 Agonism Beta-lactamase Assay, Phase 4 (AID 2283597).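 Also: hits lower the luminescence signal meaning cytotoxicity.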 An outline of the steps:
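Compound exposure of HCT116 cells lasts 16 h at 37C, 5% CO2, with DMSO stocks diluted 217-fold. Cellular ATP is then quantified by CellTiter-Glo luminescence after 30 min at room temperature.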

Assay [10] addresses Cellular tumor antigen p53 (Homo sapiens) (UniProt P04637). Put plainly: TOX21_p53_BLA_p5_ratio: Tox21 HCT-116 p53 Agonism Beta-lactamase Assay, Ratio, Phase 5 (AID 2283599). A digest of the protocol:
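Beta-lactamase reporter ratio (blue 460 nm over green 530 nm, 405 nm excitation) after 2 h CCF4-AM loading, in HCT-116 cells exposed 16 h at 37 C to compounds pinned at 217-fold dilution. Increases relative to DMSO baseline scored.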

The nature of assay [11]: TOX21_p53_BLA_p5_viability: Viability Assessment in the Tox21 HCT-116 p53 Agonism Beta-lactamase Assay, Phase 5 (AID 2283600). An outline of the steps:
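Counter-readout for cytotoxicity: ATP-dependent luminescence from CellTiter-Glo, read in the beta-lactamase wells after 30 min at RT, following a 16 h compound exposure at 37C.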

Assay [12] is described as follows: Tanguay_ZF_120hpf_MORT_legacy: (Legacy) Oregon State University Tanguay Lab 120 Hour Post-fertilization zebrafish Assay for Mortality (AID 2283633).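 As to AC50: fitted as increase in binary mortality versus DMSO negative control.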 An outline of the steps: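 Mortality endpoint from a multiplexed whole-embryo zebrafish screen. Dechorionated wild-type embryos received compound at 6 hpf and remained under static exposure at 28C until 120 hpf, with death noted as a present/absent call.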

Assay [13] is described as follows: Tanguay_ZF_120hpf_YSE_legacy: (Legacy) Oregon State University Tanguay Lab 120 Hour Post-fertilization zebrafish Assay for Yolk Sac Edema (AID 2283634). A digest of the protocol:
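Readout: presence or absence of yolk sac edema at 120 hpf, fitted upward against DMSO controls. Exposure ran statically from 6 hpf in dechorionated embryos kept at 28C.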

The nature of assay [14]: Tanguay_ZF_120hpf_AXIS_legacy: (Legacy) Oregon State University Tanguay Lab 120 Hour Post-fertilization zebrafish Assay for Body Axis Malformation (AID 2283635). An outline of the steps:
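Static 6–120 hpf chemical exposure of dechorionated wild-type 5D zebrafish, one per well at 28C; morphology endpoint scored binary at 120 hpf relative to DMSO control.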

The nature of assay [15]: Tanguay_ZF_120hpf_EYE_legacy: (Legacy) Oregon State University Tanguay Lab 120 Hour Post-fertilization zebrafish Assay for Eye Malformation (AID 2283636). An outline of the steps: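 Read-out is binary presence or absence of eye malformation, scored by brightfield microscopy at 120 hpf. Single larvae were exposed from 6 hpf in embryo medium containing 0.64% DMSO, with DMSO as baseline.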

Assay [16] in a line: Tanguay_ZF_120hpf_SNOU_legacy: (Legacy) Oregon State University Tanguay Lab 120 Hour Post-fertilization zebrafish Assay for Snout Malformation (AID 2283637). An outline of the steps:
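Snout malformation read as a yes/no call on brightfield images of 120 hpf larvae (Tropical 5D strain). Static exposure began at 6 hpf on dechorionated embryos in 0.64% DMSO, with gain of signal analysed versus DMSO controls.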

A short description of assay [17]: Tanguay_ZF_120hpf_JAW_legacy: (Legacy) Oregon State University Tanguay Lab 120 Hour Post-fertilization zebrafish Assay for Jaw Malformation (AID 2283638). An outline of the steps: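 Static waterborne exposure of dechorionated wild-type (Tropical 5D) zebrafish from 6 to 120 hpf at 28C, 0.64% DMSO vehicle; 5uM trimethyltin chloride served as positive control. Jaw morphology recorded as binary at 120 hpf.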

A short description of assay [18]: Tanguay_ZF_120hpf_OTIC_legacy: (Legacy) Oregon State University Tanguay Lab 120 Hour Post-fertilization zebrafish Assay for Otic Vesicle Malformation (AID 2283639). A digest of the protocol:
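Embryos from 5D wild-type adults exposed in plates; DMSO 0.64% v/v final. Sealed, light-protected, 28C, static to 120 hpf. Otic vesicle malformation recorded as binary endpoint; gain-of-signal fitted vs DMSO.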

Cellular tumor antigen p53 (Homo sapiens), sequence (P04637 whole entry, looked up): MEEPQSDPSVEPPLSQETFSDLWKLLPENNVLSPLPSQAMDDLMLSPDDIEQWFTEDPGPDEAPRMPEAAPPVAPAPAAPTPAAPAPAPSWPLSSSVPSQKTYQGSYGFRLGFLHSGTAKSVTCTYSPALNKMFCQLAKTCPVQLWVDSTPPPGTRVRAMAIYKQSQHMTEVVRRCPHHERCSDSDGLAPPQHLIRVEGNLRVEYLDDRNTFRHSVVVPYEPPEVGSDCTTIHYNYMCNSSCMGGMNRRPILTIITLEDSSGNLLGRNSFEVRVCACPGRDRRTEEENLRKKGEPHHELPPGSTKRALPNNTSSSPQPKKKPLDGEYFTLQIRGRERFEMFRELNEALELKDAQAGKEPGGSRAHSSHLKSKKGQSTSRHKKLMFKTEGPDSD

What is called AC50 is the midpoint of the concentration-response curve, whichever way the signal moves. On to `Oc1ccccc1O`, for which the outcome in assay [1], in [2], in assay [3], in assay [4], in assay [5] and in assay [6] was inactive. Also, the molecule was classed as inactive in [7], in assay [8], in assay [10], in assay [11], in assay [12] and in assay [13]. The outcome in [14], in [15] and in assay [16] was inactive. In addition, the AC50 in [7] is 74.5 µM (active); in assay [9] it was 70.9 µM (active) and 46.5 µM (active).

As for `CSc1ccc(Oc2ccc(S(N)(=O)=O)cc2CN(C)C)cc1C`, the result in assay [1], in [2], in assay [3], in assay [12], in assay [13] and in assay [14] was inactive. Moreover, the molecule was called inactive in assay [15], in assay [16], in [17] and in [18]. For the same molecule, the AC50 in assay [4] was 81.4 µM (active).

As for `CN(C)C(=O)NC1(c2ccccc2)CCN(CCC[C@]2(c3ccc(Cl)c(Cl)c3)CCCN(C(=O)c3ccccc3)C2)CC1`, the AC50 in assay [1] was 22 µM (active); in assay [2], 22 µM (active); in assay [3] it was 12.5 µM (active); in [4] it was 19.1 µM (active). Further, the molecule was classed as inactive in assay [5], in assay [6], in assay [7], in assay [8], in [9] and in [11]. Moreover, the molecule was called inactive in assay [12], in assay [13], in [14], in assay [15], in assay [16] and in assay [17]. The result in assay [18] was inactive.

`COc1ccc(OC(F)(F)F)cc1CN[C@H]1CCCN[C@H]1c1ccccc1`: the AC50 in assay [1] is 83.8 µM (active); in assay [2] it was 89.9 µM (active); in [4], 73.6 µM (active); in assay [5], 69.3 µM (active); in [9], 62.1 µM (active); in assay [12] it was 25 µM (active). Besides, the molecule was called inactive in assay [3], in [6], in assay [7], in assay [10], in assay [11] and in assay [13]. For the same molecule, the molecule was classed as inactive in assay [15], in [16], in [17] and in [18].

In the case of `Cc1cc(SC2=C(O)C[C@@](CCc3ccc(N)cc3)(C(C)C)OC2=O)c(C(C)(C)C)cc1CO`, the AC50 in assay [1] is 1.38 µM (active). The molecule was classed as inactive in assay [2], in assay [3], in assay [4], in [5], in assay [6] and in assay [8]. Further, the molecule was called inactive in assay [9], in [10], in [11], in assay [12], in assay [14] and in assay [15]. Further, the molecule was classed as inactive in [16], in [17] and in [18].

Turning to `NC(=Nc1ccccc1)Nc1ccccc1`, the molecule was classed as inactive in assay [1], in [2], in [3], in assay [5], in [6] and in [7]. Moreover, the result in assay [9], in [10], in [11], in assay [12], in [14] and in [15] was inactive. The result in [16], in assay [17] and in assay [18] was inactive.
